In the library only some 5% were active in any assay of this set; here they are far more common.
PREPL inh: inhibits the human prolyl oligopeptidase-like enzyme. AID 2751. recombinant PREPL, fluorescence polarization activity-based probe. inhibition, % at 5.96 µM. 320,000 tested, 0.68% active. Q4J6C6; in the data active = inhibition above about 43%;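 also: 0% = enzyme with DMSO and 100% = wells lacking enzyme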
CHT block: inhibits the human high affinity choline transporter. Q9GZV3. B-score at 10 µM. CHT-expressing cells, membrane potential dye, choline response; hits give low values. AID 488975. 310,000 tested, 0.86% active;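 active = B-score over 3 SD under the library average, and starting fluorescence ratio not unusually high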;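 also: choline stimulus applied at its EC90 after an EC20 pre-addition; B-score computed on integrated fluorescence ratio after choline addition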
AI-2 QS modul: modulates the Vibrio harveyi AI-2 quorum sensing system. Vibrio harveyi JMH597 AI-2 luminescence/OD600 ratio, 9 h; hits give low values; strain lacks LuxN and CqsS sensors; 0 = neutral-control median. activity change, % at 7.5 µM. 300,000 tested, 0.4% active. AID 2094; in the data active = activity change below about -75%, passing the limit was not always enough;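 also: luminescence divided by OD600 gain over 9 h not by final OD600 alone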
CHT allo act: human CHT allosteric activation. 310,000 tested, 0.49% active. Q9GZV3. CHT-expressing cells, membrane potential dye, choline EC20; hits give high values; LV-AA mutant CHT in HEK293 cells. B-score at 10 µM;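 active = initial fluorescence not abnormally high and integrated response B-score, plate-corrected, over 3 SD above library mean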
ALR H2O2 inh: blocks human ALR sulfhydryl oxidase activity; P55789; purified ALR, DTT oxidation, H2O2 HRP-luminol luminescence; inhibition, % (no concentration beside the values); 290,000 tested, 3.8% active;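 active = mean replicate inhibition above about 79%, with every replicate also reaching it, limit read from the data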
Target sequence (P55789 whole entry, looked up): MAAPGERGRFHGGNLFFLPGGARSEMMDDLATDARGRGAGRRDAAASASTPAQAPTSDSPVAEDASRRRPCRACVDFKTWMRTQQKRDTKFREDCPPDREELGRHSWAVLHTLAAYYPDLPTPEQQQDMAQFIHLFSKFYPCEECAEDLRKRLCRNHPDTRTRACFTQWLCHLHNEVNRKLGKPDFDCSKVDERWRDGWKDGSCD
CHT activ conf: human CHT activation, confirmatory screen; shares compounds with CHT allo act; CHT-expressing cells, membrane potential dye fluorescence (FDSS); % of choline EC20–EC90 response window; HEK293 expressing CHT LV-AA mutant; choline added at its EC20; activation, % at 10 µM; 2,500 tested, 91% active;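 active = primary screen active, with duplicate mean activation above negative control mean plus 3 SD, cut at about 11% in these data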
HEK293 MP dye: CHT activator counter-screen hit in parental HEK293 cells. 2,500 tested, 62% active. shares compounds with CHT allo act. ratio readout change at 10 µM, hits read low. AID 623908. membrane potential dye fluorescence (FDSS); measured after EC20 choline addition;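 active = duplicate-averaged ratio beyond 3 SD from buffer wells, up or down, though filed actives are nearly all decreases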
Starred values were filed as active, the others as inactive; i = inactive; ? = inconclusive; / = no result shown.

SMILES	PREPL inh	CHT block	AI-2 QS modul	CHT allo act	ALR H2O2 inh	CHT activ conf	HEK293 MP dye
Cc1nc(NS(=O)(=O)c2ccccc2)sc1NC(=O)OC(C)C	1	i	23	i	36	/	/
Cc1[nH]c2ccccc2c1/C=N/Nc1ccc([N+](=O)[O-])cc1	5	i	13	i	-32	17*	i
O=C(NCc1ccco1)c1ccc2c(c1)S(=O)(=O)c1ccccc1C2=O	1	i	11	8.6*	7	30*	i
C[C@@]12C(=O)N(CCc3c[nH]c4ccccc34)CC(=O)N1[C@H]1c3ccccc3OC[C@@H]1[C@@H]2c1ccccc1	-2	/	/	/	0	/	/
CCc1ccc(Nc2n[n+](-c3ccccc3)c(-c3ccc(SC)cc3)s2)cc1	-8	i	20	11*	-9	26*	i
CC(=O)Nc1ccc(C(=O)OCCc2ccccc2)cc1	8	i	/	i	-3	/	/
COc1cc(OC)c(-c2nc(-c3ccncc3)no2)cc1OC	-17	i	28	i	-23	45*	-43*
Cc1nc2ccccc2c2oc(C(=O)N3CCC(N4CCCCC4)CC3)cc12	11	i	/	7*	-7	49*	-41*
COc1ccc(CNCCC(c2ccc(F)cc2)c2ccc(OC)cc2)cc1 (stereo unspecified)	12	i	20	i	-27	0	i
Cc1cccc(NC(=O)Cn2c(=O)n(CCc3c[nH]c4ccccc34)c(=O)c3cccnc32)c1	6	i	10	i	-12	/	/
CCCC[C@H]1COCCS(=O)(=O)N1Cc1cccc([N+](=O)[O-])c1	6	i	4	6.5*	0	13*	i
CCN1CCN(C(=O)C(=O)c2cn(CC(=O)N(CC)CC)c3ccccc23)CC1	7	i	3	i	-13	44*	i
S=C(c1ccc(-c2ccc(Cl)cc2Cl)o1)N1CCCCC1	0	i	15	i	7	/	/
CC[n+]1cc(-c2ccccc2)nc(N2CCOCC2)n1	9	i	14	i	-8	41*	-39*
Cn1c(=O)c(=O)n(C)c2cc(N3CCOCC3)c(NS(=O)(=O)c3ccc(F)c(Cl)c3)cc21	18	i	11	6.6*	17	49*	-51*
Clc1cc(Cl)cc(CN2CCSCC2)c1	0	i	29	i	0	/	/
CC(C)c1ccc(NC(=O)C(c2ccccc2)N(C)C(=O)CCc2c[nH]c3ccccc23)cc1 (stereo unspecified)	1	i	31	i	-1	/	/
CN(C)C1=NC[C@H](Cc2ccccc2)N1CC1CCCC1	6	i	/	i	/	/	/
O=C(NCC(c1ccco1)N1CCc2ccccc21)c1cccc([N+](=O)[O-])c1 (stereo unspecified)	-10	i	-6	i	58	23*	i
Cc1cccn2c(=O)c3cc(C(=O)NCc4ccco4)c(=N)n(C(C)C)c3nc12	28	i	15	i	15	/	/
Cc1cccc(-c2cc3nc(C)cc(NCCCN(C)C)n3n2)c1	26	i	28	i	-4	32*	-62*
O=C1c2nc3cc(-c4ccco4)[nH]n3c(=O)c2CN1Cc1ccccc1	0	i	21	7*	15	30*	-55*
CCOC(=O)c1c(NC(=O)CN2CCN(C(=O)C3CCCO3)CC2)sc(C)c1C (stereo unspecified)	15	i	24	i	-2	/	/
O=C(CSc1nnc(Nc2ccccc2)s1)NC1CCCC1	6	/	/	/	/	/	/
CSc1cccc(NC(=O)CN(C2CCCCC2)S(C)(=O)=O)c1	7	i	27	8.9*	-15	42*	i
SMILES	PREPL inh	CHT block	AI-2 QS modul	CHT allo act	ALR H2O2 inh	CHT activ conf	HEK293 MP dye
CCOC(=O)N1CCN(C(=O)COC(=O)c2ccccc2NCCO)CC1	6	i	0	i	/	/	/
CCOC(=O)CN1C(=O)S/C(=C/c2ccc(N3CCCCC3)o2)C1=O	-4	i	7	i	17	/	/
CN1CCN(c2c(F)cc3c(=O)c(C(=O)O)cn4c3c2SCC4)CC1	12	i	20	9.9*	-14	23*	-69*
O=c1oc2ccccc2c2oc3cc(O)c(O)cc3c12	26	i	17	i	/	/	/
C/C(=N\NC(=O)c1ccccc1O)c1ccc(NC(=O)Cc2ccccc2)cc1	2	i	15	i	-5	/	/
O=C1N[C@H](Cc2ccccc2)COC(=O)[C@@H](Cc2ccc(F)cc2)C/C=C\C[C@H]1CC(=O)N(CCO)Cc1ccccc1	23	/	/	/	-3	/	/
COc1ccc(OC(=O)CCc2c[nH]c3ccccc23)cc1	-22	i	43	i	8	/	/
CCOc1c(C)cnc2c1c(=O)n(Cc1c(F)cccc1Cl)c(=O)n2C	2	i	25	i	-3	/	/
CCN(CC)CCn1c(SCC(=O)Nc2cccc(OC)c2)nc2c(sc3ccccc32)c1=O	-75	i	35	i	/	/	/
CCCNc1nc2c(c(=O)[nH]c(=O)n2C)n1CCC(C)C	11	i	5	i	3	/	/
O=C(N/N=C/c1ccc([N+](=O)[O-])o1)c1ccncc1	8	i	?	i	-35	56*	-47*
COc1cc(Nc2ccc(S(=O)(=O)N3CCN(C)CC3)cc2[N+](=O)[O-])cc(OC)c1	10	i	-4	i	-15	9	-21*
Clc1ccc(-c2c[n+](Cc3cccc(Cl)c3)c3n2CCC3)cc1	4	i	13	8.1*	-61	69*	-54*
Cc1cc(C)c(NC(=O)CS(=O)CC(=O)NCCN2CCCCCC2)c(C)c1 (stereo unspecified)	-4	i	13	i	-14	/	/
Clc1ccc(-c2c[n+](Cc3ccc(Cl)cc3Cl)c3n2CCCCC3)cc1	20	i	28	28*	-4	67*	i
CCN1C(N(C)CCc2cccs2)=N[C@@H](c2ccccc2)C(C(=O)OC)=C1C	5	i	10	13*	-19	26*	i
COc1ccc(SC[C@H](CC(C)C)N2CCN(CCc3ccccc3)CCC2=O)cc1	12	i	10	i	?	/	/
COc1ccc(-c2cc(Cl)cc3c(=O)c4ccccc4n(C)c23)cc1F	0	i	-3	7.3*	-10	26*	i
CC(=NCCCn1ccnc1)C1=C(O)c2ccccc2C1=O	14	i	16	i	-3	29*	-38*
O=C(COC(=O)CCCOc1ccccc1)NC1CCS(=O)(=O)C1 (stereo unspecified)	17	i	-3	i	/	/	/
